Compound activity (PubChem BioAssay)
A selection: hits, their analogues and other compounds. The true share with any hit is near 2.9%.
TSHR antag – human thyrotropin receptor antagonism | P16473 | TSHR-expressing cells, TSH-stimulated cAMP HTRF, 2 h; stronger effect = lower value | activity change, negative = inhibition, % at 11.5 µM | 0.2% of 330,000 active;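 active = activity change below a set negative limit, meaning inhibition stronger than a set level, cut at about -70% in these data; inconclusive = activity change between two set negative limits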
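Cell-based HTRF cAMP assay; TSHR cells + compound, TSH EC80 (4nM final), 2 h, 37 deg C. Lysis with anti-cAMP cryptate and cAMP-d2, 30 min RT, read 665/620 nm.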
D3 antag – antagonists of human D3 dopamine receptor. P35462. D3R cells, DiscoveRx beta-arrestin luminescence, antagonist mode; stronger effect = lower value. max response, negative = inhibition, %. 2.5% of 360,000 active. AID 652054; in the data active = max response below about -50%; inconclusive = no clear call, values can overlap the other calls
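Cells expressing the human receptor were seeded at 1500 cells/well, incubated overnight at 37 degrees C in 5% CO2, then exposed to library compounds with dopamine controls for 90 minutes at 37 degrees C before luminescent detection.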
D3 ag – activates the human D3 dopamine receptor; D3R DiscoveRx beta-arrestin cells, luminescence, 90 min; max activation, %; 0.58% of 410,000 active; AID 652048; in the data active = max activation above about 30%
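Agonist mode: compounds and dopamine controls were applied to plated cells for 90 min at 37 degrees C after an overnight attachment at 1500 cells/well. Luminescent read-out followed 30 - 60 minutes at room temperature with DiscoveRx detection reagent.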
B2AR arrestin – beta2AR (human) beta-arrestin recruitment activity; P07550; beta-arrestin recruitment to beta2AR, cell-based reporter; Potency, µM (doses to about 46.1 µM), hits mostly activators; 0.02% of 330,000 active; AID 492947; active = well fitted activation curve with a large enough effect; inconclusive = small, poorly fitted or top-dose-only effect; also: nearly all actives have a fitted effect of over 65% in size
Target sequence (P07550 whole entry, looked up): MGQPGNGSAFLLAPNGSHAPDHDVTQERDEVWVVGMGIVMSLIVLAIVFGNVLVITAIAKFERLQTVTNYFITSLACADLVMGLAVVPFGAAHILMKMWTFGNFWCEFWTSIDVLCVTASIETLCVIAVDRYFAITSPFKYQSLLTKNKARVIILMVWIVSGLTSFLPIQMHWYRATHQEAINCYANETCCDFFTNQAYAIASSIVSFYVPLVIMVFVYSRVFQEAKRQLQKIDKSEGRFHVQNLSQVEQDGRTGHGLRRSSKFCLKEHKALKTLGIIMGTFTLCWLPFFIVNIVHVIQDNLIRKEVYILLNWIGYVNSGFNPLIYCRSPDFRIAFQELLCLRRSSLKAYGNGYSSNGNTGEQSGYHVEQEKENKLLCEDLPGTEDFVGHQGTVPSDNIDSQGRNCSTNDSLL
Numbers stand for hits; - = inactive; ? = inconclusive; . = no result given; ! = a repeat was not active.

SMILES	TSHR antag	D3 antag	D3 ag	B2AR arrestin
Cc1c(CCCl)c(Cl)n2c(nc3ccccc32)c1C#N	.	-103	-	.
CCC(Oc1ccccc1)C(=O)N[C@@H]1C(=O)N2[C@@H]1SC(C)(C)[C@@H]2C(=O)O (stereo not given in full)	.	.	-	.
O=S1(=O)CC(N2CC=CC2)CN1Cc1cn(Cc2ccc(F)cc2)nn1 (stereo not given)	.	-52	-	.
CCOc1ccc(S(=O)(=O)Nc2cc(C)ccn2)c2ccccc12	-	-	32	-
CCCn1nc2cc(C(=O)N(CC)c3ccc(OC)cc3)ccc2c1OCC	-	-	48.7	-
Fc1ccccc1N1CCN(CCCNc2ccc3nncn3n2)CC1	-	-61.2	46.0	-
CCCCc1ccc(NC(=O)CSc2nc3ccccc3nc2N2CCOCC2)cc1	.	.	-	.
Oc1ccc(/C=N/Nc2nc(N3CCCCCC3)nc(N3CCCCCC3)n2)c(O)c1	-	-	37	-
COc1ccc(S(=O)(=O)n2nc(-c3cc(OC)c(OC)c(OC)c3)cc2N)cc1OC	-	-	-	-
O=C(COC(=O)c1ccc([N+](=O)[O-])o1)NCCCc1ccccc1	-	-51.4	-	-
Cc1cc(C)n(CCc2nc3c4ccccc4nc(SCc4ccc(Cl)cc4)n3n2)n1	.	.	-	.
COc1ccc(O)c(C2Nc3ccccc3-n3c(-c4ccccc4)c4c(=O)n(C)c(=O)n(C)c4c32)c1 (stereo not given)	.	.	44.8	.
C/C(=N\NC(=O)COc1ccccc1-c1ccccc1)c1ccccn1	-	-58.3	-	-
O=C1NN=C(c2ccccc2)CC1c1ccc(Cl)cc1Cl (stereo not given)	-	-	-	-
CCOc1cccc2sc(N(CCN(C)C)C(=O)c3ccc4c(c3)OCCO4)nc12	-	-66.4	-	-
O=C(Cn1ncc2c(=O)oc3ccccc3c21)N1CCN(c2ccc(Cl)cc2)CC1	.	.	-	.
C/C(=N\NS(=O)(=O)c1ccc(Cl)c([N+](=O)[O-])c1)c1cc2ccccc2o1	-	-98	-	-
C#C[C@]1(O)CC[C@H]2[C@@H]3CCc4cc(OC)ccc4[C@H]3CC[C@@]21C	-	-	30.0!	-
CCn1c(SCC(=O)c2ccc(Br)cc2)nnc1C(C)NC(=O)Cc1ccc(OC)cc1 (stereo not given)	-	-	-	-
Cc1nc(N2CCN(Cc3ccccc3)CC2)nc2c1C(=O)CCC2	-	-	-	-
O=C(Nc1cccc(Cl)c1)Nc1nnc(-c2ccncc2)s1	-73	-	-	-
O=C(Nc1ccc(F)cc1)c1oc2ccccc2c1NC(=O)C12CC3CC(CC(C3)C1)C2	.	.	-	.
OC1(c2ccccc2)CC(c2ccccc2)c2ccccc2O1 (stereo not given)	.	-	72.9	.
OC(COc1ccc(Br)cc1)CN1CCN(c2ccccc2)CC1 (stereo not given)	-	-51.5	-	-
COc1ccc(-c2csc(N(CCCN(C)C)C(=O)c3ccccc3Cl)n2)cc1	.	-71.5	-	.
SMILES	TSHR antag	D3 antag	D3 ag	B2AR arrestin
CCN(CC)CCNC(=O)c1cc(Cl)c(N)cc1OC	-	-116.6	-	-
S=C(S)OC1CC2CC1C1CCCC21 (stereo not given)	-	-80	-	.
CC(C)CC(=O)NCC(c1ccc2c(c1)OCO2)N1CCN(c2ccccc2)CC1 (stereo not given)	.	.	-	.
c1ccc(C2Nc3cccc4cccc(c34)N2)cc1	-	-	-	-
Cc1cc(=O)n(CCCc2ccccc2)[nH]1	-	-67.1	-	-
CN(C)S(=O)(=O)c1ccc2c(c1)/C(=C/c1cc3c([nH]1)CCCC3)C(=O)N2	-	-86.3	-	-
Oc1c(C=Nc2cccnc2)sc2ccccc12	-	-65.2	-	-
N#CNC(=Nc1ccccc1)SCc1ccc(C(=O)O)cc1	-	-	-	-
O=C(NCc1ccco1)Nc1ccc(Br)cc1	-	-	-	-
Cc1ccccc1-c1n[nH]c(=S)o1	-	-	-	-
CC(C(=O)Nc1ccc(S(=O)(=O)N2CCCC2)cc1)N1CCc2ccccc2C1 (stereo not given)	-	?	-	-
COc1cc(NCc2ccc3nc(N)nc(N)c3c2C)cc(OC)c1OC	.	.	-	.
COc1ccc(N2CCN(CCCNC(=O)c3ccc4nc(Cc5ccccc5)oc4c3)CC2)cc1	.	.	-	.
CCOC(=O)C1=C(c2ccccc2)c2ccc(OC)cc2N(S(=O)(=O)C(F)(F)F)C1C(=O)OCC (stereo not given)	-	-	38.5	-
Cc1ccc(CNC(=O)c2cnn(-c3cccc(C)c3)c2C2CCN(C(=O)OC(C)(C)C)CC2)cc1	.	.	-	.
COc1ccc(-c2ccc(-c3noc(-c4ccco4)n3)c(OC)n2)cc1	-	-	36.6	-
CCOC(=O)c1noc2ncnc(Nc3ccc(C)c(F)c3)c12	.	.	-	.
COc1ccc(N(CC(=O)N2CCN(Cc3ccc4c(c3)OCO4)CC2)S(=O)(=O)c2ccc(F)cc2)cc1	-	-51	-	-
C1=C[C@@H]2CCN(Cc3ccccc3)Cc3cccc(c32)C1	-	?	-	-
CCN(CC)CCOc1ccc(/C(=C(/Cl)c2ccccc2)c2ccccc2)cc1	-	-66!	.	-
COc1ccc(CCNC(=O)C(=O)NCC(c2cccs2)S(=O)(=O)c2cccs2)cc1 (stereo not given)	.	.	-	.
CN(C)CCN(Cc1ccccc1)C(c1ccnc2ccccc12)c1nnnn1-c1ccc2c(c1)OCCO2 (stereo not given)	.	?	-	.
COc1ccc(C)cc1NC(=O)c1nnn(CC(=O)Nc2c(C)cccc2C)c1N	.	.	-	.
COc1c(C)cc(C(=O)C2CCCN(Cc3cnc(N4CCOCC4)s3)C2)cc1C (stereo not given)	-	-	-	-
O=C(CN1CCC(n2nnc3cc(F)ccc32)CC1)NCCc1nc2ccccc2[nH]1	-	-65	-	-
SMILES	TSHR antag	D3 antag	D3 ag	B2AR arrestin
CC(=O)NC(=S)Nc1ccc(S(=O)(=O)N2CCOCC2)cc1	-	-	-	-
COc1cc([N+](=O)[O-])cc(/C=N/NC(=O)CSc2nnc(-c3ccccc3)n2C)c1O	-	-52	-	-
Cc1ccc(C(=O)O)cc1N=Cc1cc(Br)cc(Br)c1O	-	-119.7	-	-
CCCNc1ccc(S(=O)(=O)N(C(C)C)C(C)C)cn1	-	-75	-	-
COc1ccc(-c2cc(C(=O)NCC3CCCCC3)[nH]n2)c(C)c1	.	-78.5	-	.
OC(CSc1ccc(F)cc1)CN1CCN(c2ccccc2)CC1 (stereo not given)	-	-72.3	-	-
CCCCN1C(=N)N([C@@H](C)CN2CCC[C@H]2CN2C(N)=NC[C@@H]2Cc2ccccc2)C[C@H]1[C@H](C)CC	-	-	-	-
Cc1c(NC(=O)c2cc([N+](=O)[O-])ccc2N2CCOCC2)cccc1-c1nc2ccccc2o1	.	.	-	.
CCc1cc(CNC(=O)CC2C(=O)NCCN2Cc2ccc(-c3ccccc3)cc2)on1 (stereo not given)	-113	-	-	-
O=C(/C=C/c1ccc(Cl)cc1Cl)n1cccn1	-	-58.6	-	-
